From PubChem BioAssay
Platelet DG rel = modulates dense granule release in human platelets; human platelet-rich plasma, SFLLRN dense granule ATP release, luminescence; inhibition, %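 (compounds screened at 7.5 µM in platelet-rich plasma)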; 300,000 compounds, 0.22% hits;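 active means mean replicate score, as percent of positive control, at or above 50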
M18AAP inhibitor = PfM18AAP enzyme inhibition. AID 1822. inhibition, % at 7.35 µM. recombinant PfM18AAP, H-Glu-NHMec fluorogenic cleavage. 290,000 compounds, 1.2% hits;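 active means inhibition above the campaign mean inhibition over all tested compounds plus 3 SD, cut at about 28% in these data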
ABHD5 PLIN5 PPI = inhibitors of human ABHD5-perilipin-5 interaction. Split G. princeps luciferase complementation, luminescence, 4 h. inhibition, % at 4 µM. 360,000 compounds, 0.78% hits. AID 602281;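 active means inhibition above the mean inhibition across every tested compound plus 3 SD, cut at about 22% in these data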
Target sequence (Q00G26 whole entry, looked up): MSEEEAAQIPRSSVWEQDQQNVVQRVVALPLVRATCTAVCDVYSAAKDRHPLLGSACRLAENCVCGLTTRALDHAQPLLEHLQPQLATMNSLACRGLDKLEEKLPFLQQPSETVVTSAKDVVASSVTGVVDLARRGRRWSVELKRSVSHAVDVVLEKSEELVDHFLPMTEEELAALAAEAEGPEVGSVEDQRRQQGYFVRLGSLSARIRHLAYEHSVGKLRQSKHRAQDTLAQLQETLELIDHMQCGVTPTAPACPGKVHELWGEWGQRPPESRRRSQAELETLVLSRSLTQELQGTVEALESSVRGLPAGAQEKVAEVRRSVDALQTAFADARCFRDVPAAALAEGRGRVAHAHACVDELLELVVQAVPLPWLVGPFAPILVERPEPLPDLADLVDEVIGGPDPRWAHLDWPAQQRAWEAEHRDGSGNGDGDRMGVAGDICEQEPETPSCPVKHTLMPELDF
Target sequence (Q8WTS1 whole entry, looked up): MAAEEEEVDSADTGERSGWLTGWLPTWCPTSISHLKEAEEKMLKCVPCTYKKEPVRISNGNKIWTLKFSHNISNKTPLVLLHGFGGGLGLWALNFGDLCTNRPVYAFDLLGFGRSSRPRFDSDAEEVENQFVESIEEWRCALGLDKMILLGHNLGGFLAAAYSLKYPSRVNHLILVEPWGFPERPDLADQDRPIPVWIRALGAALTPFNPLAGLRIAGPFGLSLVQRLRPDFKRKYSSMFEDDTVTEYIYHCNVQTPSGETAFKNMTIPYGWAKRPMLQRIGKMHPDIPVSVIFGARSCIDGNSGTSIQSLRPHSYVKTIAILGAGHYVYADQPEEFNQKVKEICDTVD
Granule exo inh = lytic granule exocytosis inhibition. TALL-104 LAMP-1 surface exposure, flow cytometry; cells stimulated with thapsigargin and PMA. inhibition, % at 10 µM. 360,000 compounds, 0.66% hits;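 active means inhibition above about 55%, limit read from the data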
Rce1 inhib = blocks yeast Ras-converting enzyme. Q03530. calls only. yeast membranes, quenched prenylated peptide cleavage fluorescence. 290,000 compounds, 0.27% hits;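 active means fall in fluorescence gain of 50% or more versus controls, with final raw signal at or below 3038400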
Granule exo CP1 = blocks lytic granule exocytosis | inhibition, % at 10 µM | AID 651954 | 1,500 compounds, 11% hits | TALL-104 cells, LAMP-1 externalization, flow cytometry; stimulated with PMA plus thapsigargin | shares compounds with Granule exo inh; in the data active means inhibition above about 60%
A number is an active result; n = inactive; x = no result given; ! = a repeat was not active. A selection: hits, their analogues and other compounds. The true share with any hit is near 2.6%.

SMILES	Platelet DG rel	M18AAP inhibitor	ABHD5 PLIN5 PPI	Granule exo inh	Rce1 inhib	Granule exo CP1
NC(Cc1ccc(Cl)cc1)c1csc(Nc2ccc(C(=O)c3ccccc3)cc2)n1 (stereo not given)	x	x	n	58.2	x	n
COc1ccc(N(C(=O)c2ccco2)C(C(=O)NC2CCCCC2)c2cccs2)cc1OC (stereo not given)	n	n	n	n	n	x
O=C(COc1ccc(Br)cc1CNCCc1ccccc1)NCc1ccccc1	n	n	n	66.9	n	n
CN1CCN(c2ccc(Nc3ccnc4cc(Cl)ccc34)cc2)CC1	n	n	n	67	n	n
CC(C)NC(=O)C1(C)CCN1C(=O)C/C=C/c1ccccc1 (stereo not given)	x	x	n	n	x	x
O=C(CNCc1ccc(Cl)cc1)Nc1cc(S(=O)(=O)N2CCCC2)ccc1Cl	x	x	n	77.4	x	n
Cc1nn(Cc2c(F)cccc2Cl)c(=O)c2ccccc12	n	n	n	n	n	x
CCOC(=O)C1(CCOc2ccccc2)CCN(Cc2ccc(OC)c(O)c2)CC1	n	n	n	71.0	n	n
c1ccc(CNc2nc(NCC3CC3)nc3cc(-c4ccccc4)sc23)cc1	x	x	n	71	x	95
COc1cc(/C=N/Nc2ccccc2[N+](=O)[O-])cc(OC)c1O	n	n	n	n	n	x
NC(=O)C1CCN(c2oc(-c3ccccc3)nc2S(=O)(=O)c2ccc(Br)cc2)CC1	n	n	n	n	x	x
CCOC(=O)Cn1c(=N)n(CCOc2ccc(Br)cc2)c2ccccc21	x	n	n	65.7	n	n
Cc1cccc(N2CCN(C(=O)c3cc(S(=O)(=O)N4CCCC4)cn3C)CC2)c1C	n	n	n	n	n	x
CSc1cccc(NC(=S)N(CCCN2CCCC2)Cc2cccs2)c1	n	n	n	n	n	x
Nc1nnnn1/N=C/c1ccccc1OCc1ccc(Cl)cc1	n	n	n	n	n	x
O=C(Nc1ccc(Cl)cn1)Nc1ccccc1Cl	n	n	n	n	n	x
COc1ccc(C(=O)CCN2CCCC(C)C2)cc1 (stereo not given)	n	n	n	71	n	n
c1ccc(C(NCCNC(c2ccccc2)c2ccccc2)c2ccccc2)cc1	n	n	n	80	n	n
CC(=O)Nc1ccc(NC(=O)c2ccccc2C)cc1	n	n	n	n	n	x
CCOc1ccc(Br)cc1S(=O)(=O)Nc1ncn[nH]1	n	n	n	n	n	x
CCOC(=O)C1(CCOc2ccccc2)CCN(Cc2ccc(O)cc2)CC1	n	n	n	56.5	n	n
O=C(C[C@H]1C/C=C\C[C@H](NC(=O)OCC2c3ccccc3-c3ccccc32)C(=O)OC[C@@H]2CCCN2C1=O)NCCO	x	x	n	n	x	x
COCC1CCCN(Cc2cn(Cc3ccccc3)nc2-c2cc3ccccc3o2)C1 (stereo not given)	n	n	n	70	n	n
CCCc1cc(=O)oc2c(C)c(OC(C)C(=O)NCc3ccccn3)ccc12 (stereo not given)	n	n	n	n	n	x
Cc1cccc(-c2noc(CNC(=O)c3ccc4c(c3)OCO4)n2)c1	n	n	n	55.7	n	n
SMILES	Platelet DG rel	M18AAP inhibitor	ABHD5 PLIN5 PPI	Granule exo inh	Rce1 inhib	Granule exo CP1
CCOC(=O)N/N=C/c1cc(OC)c(O)c(OC)c1	n	n	n	n	n	x
CC(C)(C)c1ccc(-n2nc(C(N)=O)c(O)cc2=O)cc1	n	n	n	n	n	x
CCN(Cc1ccccc1)CC(O)COC(c1ccc(OC)cc1)c1ccc(OC)cc1 (stereo not given)	n	n	n	66	n	n
COc1cc(NC(=O)c2cc(OC)c(OC)c(OC)c2)c2ncccc2c1	x	x	n	93.5	x	n
Cc1ccc(C(c2nnnn2Cc2cccs2)N2CCN(Cc3ccc4c(c3)OCO4)CC2)cc1 (stereo not given)	n	n	n	60	n	n
COc1ccc([C@H]2C[C@@H](O)[C@H](n3cc(COC(=O)c4ccccc4)nn3)CN2Cc2cccs2)cc1	x	x	n	n	x	x
COC(=O)c1ccc(N2OC3(C)C=CC2CC3)cc1 (stereo not given)	n	n	n	n	n	x
S=C(Nc1ccccc1Cl)NC1CC2CCCC(C1)N2C1CC1 (stereo not given)	n	n	n	87	n	n
COc1cccc2sc(NN)nc12	n	n	n	n	n	x
COc1cccc(CN(C)C(c2ccccc2)c2ccccc2)c1OC	n	n	n	88.8	n	n
CCOc1ccccc1CNC(=O)C1CCCN(c2nnc(C)c3c(C)n(-c4ccccc4)nc23)C1 (stereo not given)	n	n	n	72.5	n	n
Cc1c(C(=O)O)cccc1N1C(=O)Nc2ccccc2N1O	n	n	n	n	n	x
COc1ccc(OC)c(C2=Nn3c(nnc3C3CCCCC3)SC2)c1	n	n	n	73	n	n
COc1ccccc1CCNC(=O)Cn1ccc2cc(S(=O)(=O)N3CCC(C)CC3)ccc21	n	n	n	59.9	n	n
CC1(C(=O)Nc2cccc3ncccc23)CCN1C(=O)C1(c2ccccc2)CC1 (stereo not given)	x	x	n	n	x	x
COC(=O)c1cc(-c2ccc(C)o2)nc2ccccc12	n	n	n	n	n	x
C=CCn1c(CSc2ccccc2[N+](=O)[O-])n[nH]c1=S	n	n	n	n	n	x
CN1/C(=C/c2cccc[n+]2CCO)Sc2ccccc21	n	n	n	n	n	x
COC(=O)c1ccc(C(=O)OC)c(NC(=O)C(C)C)c1	n	n	n	n	n	x
COc1ccccc1Nc1c2ccccc2nc2ccccc12	n	n	n	82	n	n
Cc1nnsc1C(=O)NNc1ccc(C(C)C)cc1	n	n	n	n	n	x
CCOC(=O)C1(Cc2cccc(OC)c2)CCN(C/C=C/c2ccc(OC)cc2)CC1	n	n	n	n	n	x
COc1cccc(OC)c1OCCNC(C)(C)C	n	n	n	n	x	x
CCOc1ccc(C(=O)Nc2ccc3nc(N4CCN(CC)CC4)cc(C)c3c2)cc1	n	n	n	62.8	n	n
O=C(Nc1ccc(S(=O)(=O)N2CCCC2)cc1)c1ccc(Br)o1	n	n	n	79.6	x	n
N#Cc1c(Oc2ccc3ccccc3c2)sc(C(=O)c2ccccc2)c1N	n	n	n	n	n	x
COc1ccccc1C(=O)NCCNC(=O)c1ccco1	n	n	n	n	n	x
